The source of these data is PubChem BioAssay AID1671190 (National Center for Advancing Translational Sciences (NCATS), 2021).

Each structure is given as a SMILES string. The whole screen tested about 580,000 compounds, of which about 6,100 (1.1%) were called active. About 15% were inconclusive and are not listed. Calls come from the whole dose curve; as a rule, active = well fitted inhibition curve with a large enough effect; inconclusive = small, poorly fitted or top-dose-only effect, or another doubt; inactive = no such curve, though single readings can be large or run the other way. Only a selection was taken, and actives are over-represented in it overall.
% is set by controls: 0 for no effect and ±100 for the full control effect; potency is the fitted concentration of half-maximal effect.

Chain of Polyunsaturated fatty acid lipoxygenase ALOX12 (Homo sapiens) (P18054 whole entry, looked up): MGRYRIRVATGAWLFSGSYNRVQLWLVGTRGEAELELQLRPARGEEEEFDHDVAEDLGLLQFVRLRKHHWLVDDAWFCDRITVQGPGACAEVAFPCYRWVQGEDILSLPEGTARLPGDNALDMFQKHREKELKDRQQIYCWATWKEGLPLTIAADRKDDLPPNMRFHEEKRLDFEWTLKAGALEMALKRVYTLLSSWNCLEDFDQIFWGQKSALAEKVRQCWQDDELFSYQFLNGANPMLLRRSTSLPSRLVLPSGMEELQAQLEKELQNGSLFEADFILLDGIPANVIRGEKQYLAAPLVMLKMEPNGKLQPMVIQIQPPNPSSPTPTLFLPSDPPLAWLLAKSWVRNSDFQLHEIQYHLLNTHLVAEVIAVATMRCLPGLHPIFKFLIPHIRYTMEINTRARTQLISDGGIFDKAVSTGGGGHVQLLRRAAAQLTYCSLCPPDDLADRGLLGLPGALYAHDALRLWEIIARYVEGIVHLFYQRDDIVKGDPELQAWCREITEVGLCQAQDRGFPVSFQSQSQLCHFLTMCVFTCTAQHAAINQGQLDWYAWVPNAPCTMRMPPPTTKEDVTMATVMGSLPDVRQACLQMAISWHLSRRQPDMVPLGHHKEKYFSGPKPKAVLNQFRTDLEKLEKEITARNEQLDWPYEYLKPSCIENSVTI

For the assay, the target named is Polyunsaturated fatty acid lipoxygenase ALOX12 (Homo sapiens) (UniProt P18054). The assay is described as follows: Primary qHTS assay for inhibitors of human arachidonate 12S-lipoxygenase (ALOX12): Round 2. Particulars: purified 12hLO, xylenol orange hydroperoxide absorbance; series mostly up to 108 µM; activity change, negative = inhibition: at the top concentration. The essentials:
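Hydroperoxide product was detected by ferrous iron/xylenol orange as the 573 to 405 nm absorbance ratio. Arachidonic acid at 40 uM (final) was turned over for 30 min at room temperature by 150 nM human 12hLO, pH 7.0 Hepes buffer, after 15 min compound preincubation.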
On to `O=c1oc2ccccc2c(O)c1C(c1ccccc1O)c1c(O)c2ccccc2oc1=O`, for which the “activity change, negative = inhibition” value is -16.9% (inactive).

Take `Cc1cc(N2CCNC[C@@H]2C)ccc1N1CC[C@H](O)C1`: the Potency is 44.7 µM (active).

As for `COC(=O)C1=C(c2ccc3ccccc3c2)C[C@@H]2CC[C@H]1N2C(=O)NCCO`, the “activity change, negative = inhibition” value was 6.64% (inactive).

Consider `CC(C)C(=O)N1CCC2(CC1)NCc1ccccc1-n1ccnc12`, for which the “activity change, negative = inhibition” value is 14.6% (inactive).

For `COc1cc2c(cc1OCc1ccccc1)NC(=O)C21CCN(CCC(C)C)CC1`, the “activity change, negative = inhibition” value was 19% [at 176 µM] (inactive).

For `O=C(c1ccc2c(c1)CCO2)N1C[C@@H](c2ccc(F)cc2)[C@@H]2[C@H]1C1CCN2CC1`, the “activity change, negative = inhibition” value was -0.3% (inactive).

In the case of `c1cncc(CNCCc2c[nH]c3ccccc23)c1`, the “activity change, negative = inhibition” value is -6.92% (inactive).

Regarding `COc1ccccc1-c1cc([C@H]2CN3CC[C@H]2C[C@@H]3CNCc2cccc(C#N)c2)n(C)n1`, the “activity change, negative = inhibition” value is 101% [at 176 µM] (inactive).

Take `COc1ccc(CC(=O)N2CCN(CC(=O)NC(N)=O)CC2)cc1`: the “activity change, negative = inhibition” value is -0.17% (inactive).

As to `ClCc1cccnc1`, the Potency was 11.2 µM (active).

In the case of `Cc1ccc(-n2c(/C=C/c3cccc(C(F)(F)F)c3)nc3ccccc3c2=O)cc1`, the “activity change, negative = inhibition” value is 4.27% (inactive).

For `COc1ccc(CC(=O)N2C[C@@H]3CC[C@H](C2)N(CC2CCC2)C3)c(OC)c1`, the “activity change, negative = inhibition” value was 4.55% (inactive).

Turning to `COc1cc2c(cc1OC1CCCC1)NC(=O)C21CCN(c2nccs2)CC1`, the “activity change, negative = inhibition” value was 0.589% [at 176 µM] (inactive).

`C#C[C@H]1CN2CC[C@H]1C[C@@H]2CNC(=O)C1CC1`: the “activity change, negative = inhibition” value is 32.6% [at 176 µM] (inactive).

Consider `O=c1c2ccccc2nc(/C=C/c2ccc(F)cc2)n1-c1ccccc1O`, for which the “activity change, negative = inhibition” value was -4.15% (inactive).

As for `C#C[C@H]1CN2CC[C@H]1C[C@@H]2COC(=O)Nc1cc(OC)cc(OC)c1`, the Potency is 50.1 µM (active).

Take `CCC(CC)c1cc([C@H]2CN3CC[C@H]2C[C@@H]3CNS(=O)(=O)Cc2ccccc2)nc(-c2ccncc2)n1`: the “activity change, negative = inhibition” value was 38.2% (inactive).

On to `CC(C)(C)c1nc(CN2CCC3(CC2)C(=O)Nc2ccccc23)no1`, for which the “activity change, negative = inhibition” value was 24.8% (inactive).

For `CCC(=O)CC(c1ccc([N+](=O)[O-])cc1)c1c(O)c2ccccc2oc1=O` (configuration not stated), the “activity change, negative = inhibition” value is 42.5% (inactive).

Take `O=[S+]1([O-])NC2(CCN(CC3CCOCC3)C2)COc2ccncc21` (configuration not stated): the “activity change, negative = inhibition” value is 3.45% [at 6.33 µM] (inactive).

As for `Cn1nc(-c2cccs2)cc1[C@H]1CN2CC[C@H]1C[C@@H]2CNC(=O)Nc1ccccc1`, the “activity change, negative = inhibition” value is 26.6% [at 176 µM] (inactive).

Consider `C=CCN(C)C[C@H]1CN2CC[C@H]1C[C@@H]2CNC(=O)Nc1cccc(SC)c1`, for which the “activity change, negative = inhibition” value is 14.9% [at 176 µM] (inactive).

Take `COc1cccc(Nc2cc3c(cn2)CN(C)CCN3C)c1`: the “activity change, negative = inhibition” value was 17.4% [at 176 µM] (inactive).

Consider `CCOC(=O)c1c(C)n(Cc2ccccc2Cl)c2ccc(O)cc12`, for which the Potency was 20 µM (active).

`Cc1ncoc1C(=O)NCC1=C(c2cccc3ccccc23)C[C@@H]2CC[C@H]1N2Cc1ccco1`: the “activity change, negative = inhibition” value was -20.5% (inactive).

On to `COc1cc2c(cc1Oc1cccc(N(C)C)c1)NC(=O)C21CCN(c2cnccn2)CC1`, for which the “activity change, negative = inhibition” value is -25.7% (inactive).

As for `c1cncc(CNC2=NCCC2)c1`, the “activity change, negative = inhibition” value is -16.5% (inactive).

In the case of `Cc1nc(-c2ccc(N(C)C)cc2)cc([C@H]2CN3CC[C@H]2C[C@@H]3CNC(=O)C2CCC2)n1`, the “activity change, negative = inhibition” value is 33.5% [at 176 µM] (inactive).

`CC(=O)NCC1=C(c2ccc3ccccc3c2)C[C@@H]2CC[C@H]1N2Cc1ccco1`: the Potency is 28.2 µM (active).

Regarding `COc1cc2c(cc1-c1ccncc1)NC(=O)C21CCN(C(C)=O)CC1`, the “activity change, negative = inhibition” value was -24% [at 176 µM] (inactive).

In the case of `COc1ccc(-c2cc([C@H]3CN4CC[C@H]3C[C@@H]4COC(=O)NC(C)C)nc(C)n2)cc1`, the “activity change, negative = inhibition” value was -0.937% [at 176 µM] (inactive).

With `C=C(C)C1(CCCC)C(=O)NC(=S)NC1=O`, the Potency is 44.7 µM (active).

For the compound `O=c1c2ccccc2nc(/C=C/c2ccco2)n1-c1ccccc1O`, the Potency is 35.5 µM (active).

For the compound `C=CCN1C(=O)NC(=O)/C(=C/c2ccc(OCC(=O)Nc3ccc(C)cc3)cc2)C1=O`, the Potency was 39.8 µM (active).

For `CN(C)C(=O)Oc1ccc2c(=O)c(-c3ccc(Br)cc3)c(C(F)(F)F)oc2c1`, the “activity change, negative = inhibition” value is -27.7% (inactive).

Consider `Cn1nc(-c2ccc(F)cc2)cc1[C@H]1CN2CC[C@H]1C[C@@H]2CNCc1ccccn1`, for which the activity change, negative = inhibition is 99.3% [at 176 µM] (inactive).

Take `N#Cc1cccc(NC(=O)NC[C@H]2C[C@@H]3CCN2C[C@@H]3CN2CCN(c3ncccn3)CC2)c1`: the “activity change, negative = inhibition” value is 0.779% (inactive).

Consider `Cc1cc(C)cc(CN2CCC3(CCNCC3)C2)c1`, for which the “activity change, negative = inhibition” value was 51.5% (inactive).

Take `c1ccc2sc(SNC3CCCCC3)nc2c1`: the Potency is 28.2 µM (active).

For the compound `Cc1ccc2c(n1)N(C)[C@H](CO)CCN(C1CCCC1)C2`, the “activity change, negative = inhibition” value is 18.6% [at 176 µM] (inactive).

Consider `Cc1ncc2c(n1)C[C@@H]1CC[C@H]2N1S(=O)(=O)c1ccc(F)cc1`, for which the “activity change, negative = inhibition” value is 5.01% (inactive).

As to `O=C(Cc1ccccc1)N1[C@H]2CC[C@@H]1c1cnc(-c3ccc(F)cc3)nc1C2`, the “activity change, negative = inhibition” value is -12.1% (inactive).
